Source: PubChem BioAssay
D1 antag = antagonists of human D1 dopamine receptor. P21728. HEK293 TREx D1 cells, calcium flux, dopamine EC80; active compounds read low. activity change, negative = inhibition, % at 10 µM. 3.2% of 360,000 active. AID 504652; in the data active means activity change below about -30%; further: on the % scale 0 is the no-effect control and ±100 the full control effect
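Calcium flux readout: force-coupled, inducible Hek293 Trex D1 line, cells induced overnight at 30 C with tetracycline, dye-loaded 30–90 min at RT. Antagonism scored against EC80 dopamine challenge given 180 s after compound.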
D1 PAM = enhances dopamine response at the human D1 receptor. P21728. HEK293 TREx D1 cells, calcium flux, dopamine EC20 potentiation. potentiation, % at 10 µM. 0.036% of 360,000 active. AID 504651; in the data active means potentiation above about 30%; further: 0% is about no effect
TRHR PAM = allosteric enhancers of human TRH receptor; P34981; TRHR cells, fluo-8 calcium fluorescence, EC20 TRH enhancement; enhancement, % at 2 µM; 0.66% of 360,000 active; in the data active means enhancement above about 30%; further: 0% is about no effect
Target sequence (P34981 whole entry, looked up): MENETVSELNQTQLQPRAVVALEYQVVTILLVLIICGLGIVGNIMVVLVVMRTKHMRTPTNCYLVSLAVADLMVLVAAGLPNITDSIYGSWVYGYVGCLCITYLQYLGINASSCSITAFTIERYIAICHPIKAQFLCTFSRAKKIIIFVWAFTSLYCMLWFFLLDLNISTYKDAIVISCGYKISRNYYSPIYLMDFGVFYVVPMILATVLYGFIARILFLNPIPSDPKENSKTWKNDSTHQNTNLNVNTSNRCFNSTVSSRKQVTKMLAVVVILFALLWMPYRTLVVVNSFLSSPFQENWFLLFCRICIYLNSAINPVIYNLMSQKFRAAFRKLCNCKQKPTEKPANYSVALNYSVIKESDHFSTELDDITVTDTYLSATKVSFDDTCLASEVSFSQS
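TRHR-expressing cells loaded with fluo-8 calcium dye were read kinetically (ex 480/em 530) during compound addition, then stimulated with an EC20 of TRH (10 nM final). Enhancement of the Gq-mediated intracellular calcium response was scored.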
D1 ag = human D1 receptor agonism. activation, % at 2 µM. HEK293 T-REx D1 cells, calcium flux, agonist mode. 1% of 360,000 active. P21728; further: 0% is about no effect
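Inducible HEK293 T-REx D1 cells, force-coupled to calcium signalling, were plated at 4000 cells/well with tetracycline and held overnight at 30 C. After no-wash calcium dye loading, compound-evoked calcium rise over 180 s flagged agonists.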
TRHR ag = activates the human TRH receptor. 0.18% of 360,000 active. P34981. activation, % at 2 µM. TRHR cells, calcium flux fluo-8, FDSS agonist mode; further: 0% is about no effect
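Agonist-mode FDSS calcium read (Ex 480/Em 530, 1 s cycles) in 1536-well TRHR cells with fluo-8 dye, after 10-cycle baseline and 23 nL compound addition; TRH at EC20 (10 nM final) added afterwards for the enhancer phase.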
* hit, by the source's call; . = no result shown; ! = not confirmed by another sample. Only some compounds are listed: those with a hit (about 4.6% of all), similar ones and a draw of the others. Unless noted, no stated cut-off is given here; in the data, active means activation above about 30%; inactive means the rest.

SMILES	D1 antag	D1 PAM	TRHR PAM	D1 ag	TRHR ag
CC(C)[C@H](NC(=O)c1ccccc1F)C(=O)NCc1ccc(S(N)(=O)=O)cc1	11	3	-16	0	0
O=C(C1=C[C@@H](c2ccc(Br)cc2)C[C@@H](OCCCCO)O1)N1CCOCC1	-70*	-6	3	-5	0
CN1CCN(C(=O)Nc2cccc(Cl)c2)c2cccnc21	-23	-3	4	47*	-2
CC(C)(C)c1ccc(C(=O)CCC(=O)OCC(=O)NCCc2ccc(S(N)(=O)=O)cc2)cc1	-34*	-4	4	5	0
COc1ccccc1-c1nnc(SCC(=O)NC2CCCCC2)n1C	-9	-13	-1	2	0
O=C(Nc1c(C(=O)N2CCN(c3ccccc3)CC2)oc2ccccc12)c1ccc(Br)o1	14	0	-5	-1	-1
CC1(C)CC(=O)c2c(Cc3ccccc3)noc2C1	-11	-2	32*	2	0
CCCOc1ccc(C2C(=O)N(C3CCCCCC3)CC(=O)N2CCC)cc1OC (stereo unspecified)	-8	-1	-7	-4	-1
NC(=O)c1c(NC(=O)c2ccncc2)sc2c1CCCCCC2	-8	-9	5	37*	2
Clc1ccc(OCCOCCNCc2ccccc2)cc1Cl	-26	-5	3	47*	2
CN(Cc1ccc(F)cc1)S(=O)(=O)c1nnc(NC(=O)c2ccccc2Br)s1	-45*!	-7	-1	11	0
COc1ccc(-c2ccc(CCC(=O)O)n2CC(=O)Nc2cccc(C(F)(F)F)c2)cc1	1	-2	0	1	0
CCN(CC)CCSc1c(C(C)C)cnc2c1c(=O)n(C)c(=O)n2C	-4	0	-10	-1	0
COc1cccc(CN(C)C(=O)c2ccc(Oc3ccccc3)cc2)c1OC	2	-7	-4	32*	-2
Cc1cc2c(cc3c(SCc4ccccc4Cl)nnc(C)n32)o1	0	-2	3	0	0
COc1ccc(CNC(=O)Cc2c(C)c3cc4c(C)coc4cc3oc2=O)cc1OC	-9	2	0	2	0
Cn1c(-c2cccc(Br)c2)cnc1NCc1ccccc1O	-35*	-5	2	4	0
CCOc1cc2c(cc1C=O)OC(C)C2 (stereo unspecified)	2	4	8	2	0
COc1cccc(NC(=O)CN(C)C(=O)CNC(=O)c2ccccc2F)c1	-33*	-1	-3	1	1
O=C(NCc1ccccc1Br)c1ccc(-n2cnc3cccnc32)cc1	-5	0	8	-2	0
COc1cccc2c1Oc1ncccc1N(c1ccc(C(=O)NCc3cccc(C)c3)s1)C2	2	-3	6	1	0
COc1ccc(NC(=O)Nc2ccc(C(=O)N3CCOCC3)cc2)cc1OC	4	6	-1	2	1
CCOC(=O)Cc1c(C)nc2cc(-c3ccc(C(C)(C)C)cc3)nn2c1C	-39*	-6	2	1	1
COc1cc([N+](=O)[O-])c(N2CCOCC2)c([N+](=O)[O-])c1OC	-34*	-9	6	9	-1
Cc1ccc(S(=O)(=O)Nc2cccc(-c3ccc(N4CCCCC4)nn3)c2)s1	-80*	-2	-2	1	-1
SMILES	D1 antag	D1 PAM	TRHR PAM	D1 ag	TRHR ag
O=S(=O)(NCc1ccc2c(c1)OCO2)c1cccc2cccnc12	-52*	4	1	8	0
COc1cc(NC(=O)C(CCSC)NS(=O)(=O)c2ccc3c(c2)oc(=O)n3C)cc(OC)c1 (stereo unspecified)	0	-1	1	-1	0
COc1ccc(NC(=O)c2ccco2)cc1NC(=O)c1cccc(C)c1OC	-31*	-6	2	2	-1
CC(C)c1ccc(-c2noc(SCC(=O)N(C)c3ccc(F)cc3)n2)cc1	-16	-4	3	50*	-1
COc1cccc(OC)c1C(=O)Nc1cccc(-c2nc3cc(C)cc(C)c3o2)c1	-5	-2	8	1	-2
O=C(NC(=S)NNC(=O)[C@H]1C[C@@H]1c1ccccc1)c1ccc(F)cc1	-22	-2	-4	91*	11
COCCCNCCCOc1ccc(Cl)cc1Br	-1	-4	1	8	2
Cc1ccn2c(=O)c(C(=O)NCCc3ccccc3)c(O)nc2c1	-6	2	1	-1	0
COc1ccc(Oc2ccc(N/C=C3/CCCC3=O)cc2)cc1	-31*	-10	0	2	0
CC1OC(O[C@H]2CC[C@]3(C)C4C=C[C@]56OC[C@@]7(CC[C@@H](C)[C@H](C)C75)[C@H](O)C[C@@]6(C)[C@]4(C)CC[C@H]3C2(C)C)C(OC2OC(CO)C(O)C(O)C2OC2OCC(O)C(O)C2O)C(O)C1O (stereo partly specified)	41	14	-22	244*	48*
CC(C)(C)CN1C(N)=NC[C@@H]1Cc1ccc(O)cc1	-45*	0	-5	2	-1
Cn1c(NCc2ccccc2F)nc2ccccc21	17	-2	2	-3	-1
CC1CCC2(CC1)NC(=O)N(CC(=O)NC(C)c1ccc(F)c(F)c1)C2=O (stereo unspecified)	-35*	-4	1	1	0
O=C(COc1ccccc1F)NNC(=O)Cc1ccc(S(=O)(=O)N2CCOCC2)s1	-26	-3	5	1	0
CC(Sc1nnnn1C1CC1)C(=O)N1CC(=O)Nc2ccccc21 (stereo unspecified)	-32*	-3	-7	1	-1
CCOc1ccc(C(=O)Nc2ccc(N3CCN(C(C)=O)CC3)cc2)cc1[N+](=O)[O-]	-13	-6	-9	0	1
Cc1ccc(NC(=O)C(=O)NCC2OCCc3ccccc32)cc1 (stereo unspecified)	-6	0	33*	2	0
O=C1c2ccccc2C(=O)N1Cc1ccccn1	-37*	-6	2	2	1
Cc1ccc(Cn2c(CNC(=O)CCc3ccccc3)nc3cccnc32)cc1	28	-4	-4	1	-1
COc1ccccc1CN1C[C@@H]2C[C@@H](c3[nH]c4c(C)cccc4c3C)N3CCC[C@@]23C1=O	70	32*	-4	44*	0
CCc1ccc(NC(=O)C(CC)n2nnc(C(=O)OC)c2C(=O)OC)cc1 (stereo unspecified)	-6	-2	7	8	0
Cc1ccc(Cl)cc1NC(=O)CCCN1C(=O)CCn2nc(-c3cn(C)c4ccccc34)cc21	-5	0	-6	0	0
